From PubChem BioAssay (NCI)
Compounds without any hit were thinned out: in the full panel of roughly 83,000, 20% have a hit.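 Activity criterion: percent growth below 10, measured after cells in 96-well plates were exposed to a single compound concentration for 48 hours.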 Values without a mark were called inactive. Activity calls are given as the source filed them.

Tests used:
Assay in all cases: NCI-60 one-dose screen, 48 h (100 = growth as untreated, 0 = no growth, -100 = all killed)
Conditions in all cases: 10 µM unless noted
NCI-H23 lung = system: NCI-H23 lung
NCI-H226 lung = system: NCI-H226 lung
NCI-H322M lung = system: NCI-H322M lung
HOP-62 NSCLC = system: HOP-62 NSCLC
NCI-H460 lung = system: NCI-H460 lung
HOP-92 NSCLC = system: HOP-92 NSCLC
NCI-H522 lung = system: NCI-H522 lung
A549/ATCC NSCLC = system: A549/ATCC NSCLC
786-0 renal = system: 786-0 renal
COLO 205 colon = system: COLO 205 colon

Compound | growth (NCI-H23 lung) | growth (NCI-H226 lung) | growth (NCI-H322M lung) | growth (HOP-62 NSCLC) | growth (NCI-H460 lung) | growth (HOP-92 NSCLC) | growth (NCI-H522 lung) | growth (A549/ATCC NSCLC) | growth (786-0 renal) | growth (COLO 205 colon)
CNC12C3C4C1C1C2C3C41C(=O)N[C@H](C(=O)N(C)[C@H](C[C@@H](OC(C)=O)c1nc(C(=O)N[C@@H](Cc2ccccc2)C[C@H](C)C(=O)OC)cs1)C(C)C)C1CC1 (stereo not given in full) | 7.82% (active) | 11.2% | 48.5% | 22.1% | 14.8% | -15.3% (active) | -27.4% (active) | 17.7% | 15.5% | -46.5% (active)
C/C(Cc1ccc(Cl)cc1)=C(\c1ccc(OCCN2CCOCC2)cc1)c1ccc(OC(=O)Cc2ccccc2)cc1 | 92.9% | 101% | 83% | 102% | 95.8% | 77.2% | 69.7% | 78.9% | 92.6% | 99.8%
O=C(CCCCCNC1=CC(=O)c2ccccc2C1=O)NCCC[Te]c1ccccc1 | -12.9% (active) | -54.6% (active) | -8.86% (active) | -51% (active) | -45.3% (active) | -32.4% (active) | -18.5% (active) | -45.4% (active) | -48.5% (active) | -57% (active)
O=C(CC1(O)C(=O)Nc2ccccc21)c1ccc(C(=O)NCC2CCC3(CC2)OOC2(CCCCC2)OO3)cc1 (stereo not given) | 50.4% | 63.6% | 88.9% | 63.8% | 77.1% | -53.6% (active) | 54.9% | 57.9% | -34% (active) | 80%
CN1C(=O)C(=Cc2cn(CCCCCCn3c4ccccc4c(=O)c4ccccc43)c3ccccc23)C(=O)N(C)C1=O | 79.9% | -20.8% (active) | 99.4% | 89.1% | 85.1% | 97.5% | 94.9% | 103% | 97.4% | 102%
C=CC[PH+](c1ccccc1)c1ccccc1.C=CC[PH+](c1ccccc1)c1ccccc1.[Cl][Pt][Cl] | 58.8% | 73.9% | 101% | 95.8% | 91.9% | 16% | 9.41% (active) | 88.2% | 49.7% | 22.2%
CN1CCC(c2c[nH]c3ccccc23)C1 (stereo not given) | 88.9% | 106% | 118% | 84.3% | 124% | 92.9% | 79.5% | 122% | 99.3% | 108%
CO[C@H]1CC[C@@]2(C)C(=CC[C@@H]3[C@@H]2CC[C@]2(C)C(=O)C(=O)C[C@@H]32)C1 | 99.5% | 96.1% | 120% | 106% | 102% | 83.7% | 98% | 111% | 107% | 118%
C#Cc1ccc2c(c1)C(c1ccccc1)=NCC(=O)N2C | 63.3% | 69% | 77.7% | 49.8% | 17.4% | 72.2% | 9.39% (active) | 53.6% | 59% | 15.8%
CCC(O)(CN)c1ccccc1 (stereo not given) | 101% | 92.4% | 102% | 97.3% | 107% | 93.1% | 79.2% | 86.6% | 97.8% | 102%
CCc1ccccc1[C@@H]1C[C@]2(C)CCO[C@@H]2OO1 | 104% | 102% | 105% | 98.2% | 107% | 92.7% | 104% | 96.8% | 101% | 118%
N#CC1(c2ccccc2)CCN(Cc2ccccc2)CC1 | 98.9% | 101% | 144% | 106% | 104% | 51.8% | 92.6% | 99.5% | 101% | 105%
COc1ccc2c(c1)c(-c1nc(-c3c[nH]c4ncccc34)cs1)cn2CCN1CCOCC1 | 57.3% | 49.7% | 57.3% | 27.4% | 40.8% | 28.8% | 44.5% | 51.2% | 55.5% | 61.6%
COC(=O)[C@@]1(O)C[C@H]2O[C@]1(C)n1c3ccccc3c3c4c(c5c6ccccc6n2c5c31)C(=O)NC4 | -43% (active) | -63.1% (active) | -33.6% (active) | -59.3% (active) | -72.8% (active) | -44.3% (active) | -59.2% (active) | -39.7% (active) | -89.5% (active) | -66.6% (active)
Cc1ccccc1NC(=NCCCN1CC1)Nc1ccccc1C | 97.7% | 83.1% | 97.6% | 119% | 81.7% | 77.2% | 84.9% | 86.4% | 100% | 102%
CC[S][Hg][Cl] | 102% | 113% | 101% | 119% | 110% | 113% | -46.7% (active) | 98.8% | 109% | 124%
